NPC1 promoter act: activates the NPC1 promoter. Huh7 NPC1 promoter luciferase reporter, 24 h. Potency, µM (doses to about 9.22 µM), without a hit: at the top dose activation, hits mostly activators. actives 2.4% (n = 320,000); note: % of control where 0% means no effect; nearly all actives have a fitted effect of over 60% in size
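Compounds in DMSO were transferred onto Huh7 NPC1-luciferase reporter cells pre-incubated 2 h; after 24 h at 37 °C, Amplite reagent was dispensed and luminescence recorded 10 min later.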
FLuc modulator: inhibits or activates purified firefly luciferase, miR-21 counter-screen; P08659; purified FLuc, Km substrates, luminescence inhibition; Potency, µM (highest dose often 57.5 µM), inactives show at the top dose activity change, negative = inhibition, usual class: inhibitors; actives 6.9% (n = 360,000);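 note: plate controls were vehicle for no effect and reference inhibitor for full effect; nearly all actives have a fitted effect of over 55% in size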
Target sequence (P08659 whole entry, looked up): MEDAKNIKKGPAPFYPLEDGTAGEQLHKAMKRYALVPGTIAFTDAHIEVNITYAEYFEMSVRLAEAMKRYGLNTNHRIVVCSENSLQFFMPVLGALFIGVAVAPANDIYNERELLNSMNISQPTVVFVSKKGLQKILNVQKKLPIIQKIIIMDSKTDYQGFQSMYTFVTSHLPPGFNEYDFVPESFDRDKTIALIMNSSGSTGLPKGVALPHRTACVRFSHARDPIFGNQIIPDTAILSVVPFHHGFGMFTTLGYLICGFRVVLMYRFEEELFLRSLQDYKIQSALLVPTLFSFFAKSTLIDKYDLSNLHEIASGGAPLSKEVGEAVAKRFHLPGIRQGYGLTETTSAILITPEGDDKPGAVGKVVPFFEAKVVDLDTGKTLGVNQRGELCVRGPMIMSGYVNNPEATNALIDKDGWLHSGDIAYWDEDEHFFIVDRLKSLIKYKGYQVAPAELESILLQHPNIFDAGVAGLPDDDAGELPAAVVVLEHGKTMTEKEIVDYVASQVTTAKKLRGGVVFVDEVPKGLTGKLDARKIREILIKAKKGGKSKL
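Biochemical qHTS of compounds, final roughly 60 µM downward over six points, against 10 nM purified firefly luciferase using Km concentrations of substrates (10 uM D-luciferin, 10 uM ATP) in Tris acetate pH 7.5 buffer; luminescence output.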
ELG1 genotoxic: induces genotoxicity in HEK293T cells with luciferase-tagged ELG1; actives 1.3% (n = 330,000); Potency, µM (titrated, usually from 46 µM), for the others: at the highest dose activity change, positive = activation, actives largely listed as activators; AID 504466; HEK293T ELG1-luciferase reporter, luminescence, 16 h; note: % of control where 0% means no effect; nearly all actives have a fitted effect of over 60% in size
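Screening used a luciferase reporter fused to human ELG1 in HEK293T cells. Luminescence was read on a CCD plate imager after 16 hr exposure and 30 min ONE-Glo incubation.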
SMN2 splice enh: increases expression of the SMN2 splice variant | HEK293 SMN2-luciferase splicing reporter, luminescence, 30-36 h | Potency, µM (series often up to 46.1 µM), for inactives: at the top dose activity change, positive = activation, actives largely listed as activators | actives 2.8% (n = 210,000); note: % of control where 0% means no effect; nearly all actives have a fitted effect of over 55% in size
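qHTS luciferase splicing reporter: luminescence rises when SMN2 exon 7 is included in transfected HEK293 cells. Compound exposure lasted 30-36 h at 37C, with 4.5 mM final sodium butyrate as control, followed by a ONE-Glo read.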
ELG1 DNA repair: ELG1-dependent DNA repair inhibition. Potency, µM (titrated, usually from 46.1 µM), for the others: at the top dose activity change, negative = inhibition, actives largely listed as inhibitors. actives 2.3% (n = 330,000). HEK293T ELG1-luciferase reporter, luminescence, 16 h; DNA damage induced by 5-fluorouridine; note: % is set by controls: 0 for no effect and ±100 for the full control effect; nearly all actives have a fitted effect of over 55% in size
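DMSO vehicle served as the neutral condition. Each well held 2,000 cells given 5-fluorouridine plus compound; after 16 hr at 37 °C/5% CO2, ONE-Glo was added and luciferase measured 30 min later.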
Rab9 prom act: Rab9 promoter activation; Huh7 Rab9 promoter-luciferase reporter, luminescence, 24 h; Potency, µM (titrated, usually from 9.22 µM), for inactives: at the highest dose activation, negative = inhibition, hits mostly activators; AID 485297; actives 2.8% (n = 320,000); note: % of control where 0% means no effect; nearly all actives have a fitted effect of over 60% in size
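Rab9 promoter-driven luciferase in stably transfected Huh7 cells; 1500 cells/well rested 2 h, exposed to compound in DMSO for 24 h at 37 °C, 5% CO2. Luminescence read 10 min after adding luciferase reagent at ambient temperature.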
The depositor's hits bear a star; ? = inconclusive; . = no result shown; [ ] = remark or other dose. Most compounds without a hit are left out; they make up all but 9.2% or so of the library. Calls come from the whole dose curve; as a rule, active = well fitted curve in the direction sought with a large enough effect; inconclusive = small, poorly fitted or top-dose-only effect, or another doubt; inactive = no such curve, though single readings can be large; an effect the other way counts as inactive or inconclusive. Potency is the fitted concentration of half-maximal effect.

SMILES | NPC1 promoter act | FLuc modulator | ELG1 genotoxic | SMN2 splice enh | ELG1 DNA repair | Rab9 prom act
Cc1nonc1C(=O)N/N=C/c1cccc(O)c1 | 2% | 12µM* | 4% | 0% | 14% | 1%
COc1ccc(OCc2cc(C(=O)NCCN3CCCC(O)C3)no2)c(Cl)c1 (stereo not drawn) | 2% | ? | 3% | . | ? | -2%[1.84 µM]
CC(C)C[C@H](NC(=O)c1nc[nH]c1C(=O)N1CCN(C(=O)OC(C)(C)C)CC1)C(=O)OCc1ccccc1 | -4% | 0% | 8% | . | 4% | 1%
CCOC(=O)c1ccc(NC(=O)c2cc(S(=O)(=O)N3CCOCC3)ccc2O)cc1 | 0% | 15µM* | -18% | -47% | -22% | -2%
CC(C)n1cc(/C(N)=N/O)c(=O)n(Cc2ccccc2)c1=O | 2% | -2% | 2% | . | -14% | 0%
Cc1ccc2nc(-c3ccc(C)c(NC(=O)CSc4ccc(Cl)cc4)c3)oc2c1 | . | 5.4µM* | . | ? | . | .
COCC(O)CNc1ccccc1 (stereo not drawn) | -7% | 4% | -2% | -1%[1.84 µM] | 1% | -1%
O=C(Cn1ncn2c(cc3sccc32)c1=O)NCCc1ccccc1 | . | -6% | . | 5% | . | .
Cc1cc(C)cc(Nc2nc(-c3ccc(S(=O)(=O)N4CCCC4)cc3)cs2)c1 | -10% | 2% | -14% | -53% | 23µM* | -8%
Cc1cc(N2CCN(C)CC2)nc2ccc(NC(=O)c3ccc(C(C)(C)C)cc3)cc12 | . | ? | . | -97% | . | .
COc1ccc(C(=O)Nc2nc3c(s2)Cc2cc(OC)ccc2-3)cc1 | -1% | ? | -8% | -38% | ? | 5%
COc1ccc(S(=O)(=O)N2CCCC(C(=O)Nc3ccc(OC)c(OC)c3)C2)cc1 (stereo not drawn) | -5% | 0% | -10% | -21% | ? | 0%
Cc1cc(F)ccc1NC(=O)c1sc2nc(-c3cccs3)ccc2c1N | . | 3% | . | 10µM* | . | .
Cc1ccc(-c2nc3cnccn3c2Nc2ccc3c(c2)OCO3)cc1 | 2% | ? | -4% | -2% | ? | 2%
CNc1oc(/C=C/c2cccc(OC)c2)nc1C#N | 3% | 15µM* | 21µM* | . | ? | 0%
Nc1ccc2nc(N3CCOCC3)sc2c1 | ? | ? | ? | 16µM* | ? | 2µM*
CN(C)c1ncc2nc(-c3ccc(Cl)cc3)c(=O)n(C3CC3)c2n1 | . | . | . | 7% | . | .
Cn1cnnc1SCC(=O)Nc1ccc(OCc2ccccc2)cc1 | 21% | 15µM* | 16% | ? | ? | ?
CN(C)c1ccc(-c2nc(N(C)Cc3ccco3)c3ccccc3n2)cc1 | . | . | . | 10µM* | . | .
CCOc1ccc(-c2csc(-c3nc(-c4ccc(Br)s4)cs3)n2)cc1 | . | 3% | . | 2% | . | .
CCOC(=O)c1c(NC(=O)CN2CCN(C(=O)c3ccco3)CC2)sc(C(N)=O)c1C | -7% | 2% | 0% | -3% | 23µM* | -1%
Cc1ccc(-c2nnc(SCC(=O)N3CCCC3)o2)cc1 | ? | 24µM* | ? | 14µM* | ? | ?
COc1ccc(C(=O)Nc2cccc(NC(C)=O)c2)cc1OC | 1% | ? | 2% | 12% | ? | -7%
CCC(C)c1ccccc1NC(=O)COC(=O)c1ccc2[nH]c3c(c2c1)CCCC3 (stereo not drawn) | -5% | -18% | -13% | -16% | 21µM* | -2%
O=C(NCC1CCCCC1)c1cccc(-c2ccc(O)cc2)c1 | 3% | -12% | -7% | . | ? | -6%
SMILES | NPC1 promoter act | FLuc modulator | ELG1 genotoxic | SMN2 splice enh | ELG1 DNA repair | Rab9 prom act
Cc1cccc2sc(NNC(=O)c3cc(=O)c4ccccc4o3)nc12 | ? | 4.8µM* | ? | . | ? | ?
Cc1cc(C)cc(NC(=O)Cn2c(SCc3cc(C)ccc3C)nc3ccncc32)c1 | 10% | -1% | 16% | -4% | ? | 11%
COc1ccc2o/c(=N\O)c(C(=O)Nc3ccccc3OC)cc2c1 | -1% | ? | -3% | 22% | 21% | -2%
CCCCCC(=O)N1CCN(S(=O)(=O)c2ccc3c(c2)OCCO3)CC1 | 0% | -1% | 1% | . | -1% | 1%
O=C(c1cnccn1)N1CCC[C@@]2(CCN(Cc3nccs3)C2)C1 | . | . | . | -4% | . | .
CCS(=O)(=O)N1CC(=O)N(c2ccccc2C)C(C)(C(=O)NC2CCCCC2)C1 (stereo not drawn) | . | -1% | . | . | . | .
CN(C)c1ccc(/C=N/NC(=O)c2ccc(CN3CCOCC3)cc2)cc1Br | -13% | 19µM* | -5% | -38% | ? | -1%
C#CCN1C(=O)S/C(=C/c2cc(C)n(CC)c2C)C1=O | 2.8µM* | 2.1µM* | ? | . | ? | 1.6µM*
COc1cc(/C=N/Nc2snc(SC)c2C#N)cc(OC)c1OC | -33% | ? | -2% | -48% | -1% | -34%
CCc1c(C)sc(NC(=O)c2cc(C)on2)c1C#N | ? | 12µM* | ? | 26% | ? | ?
CCOC(=O)c1sc2nc(CSc3ccccc3)nc(N3CCC(C(N)=O)CC3)c2c1C | -9% | -7% | -8% | -7% | 18µM* | 0%
O=C(NCCCn1ccnc1)c1ccc(N2CCCCCC2)c([N+](=O)[O-])c1 | 12% | -10% | -3% | -59% | 9.2µM* | 3%
Cc1cccc(NC(=O)C(=O)NCCCc2ccccc2)c1 | ? | ? | 23% | 10µM* | ? | ?
CCCCOC(=O)Oc1ccc2c(=O)c(Oc3cc(C)cc(C)c3)coc2c1 | -3% | -7% | -3% | -7% | 14% | -2%
CCOc1ccc(N/C(C)=C/C(=O)c2ccc(C)o2)cc1 | ? | 6µM* | ? | -7% | ? | ?
CCOCCOC(=O)C1=C(C)NC(=O)NC1c1cc2c(cc1Br)OCO2 (stereo not drawn) | 0% | 0% | 2% | . | 6% | -2%
COC(=O)c1sccc1NC(=O)Nc1ccccc1C | -7% | 4% | 12% | . | 9% | -6%
COc1ccc(-c2nn(CCC(=O)O)cc2CCC(=O)O)cc1 | -1% | -1% | 1% | -2% | -6% | 8%
CC(=O)N(C1=C(N)C(=O)c2ccccc2C1=O)C(C)C | -8% | -3% | -7% | -26% | 23µM* | -23%
O=C(NN1CCOCC1)c1cc(-c2cccs2)nc2ccccc12 | 5% | -18% | -4% | 17% | -11% | 0%
CCCOc1ccccc1-c1nc2c([nH]1)c(=O)[nH]c(=O)n2C | -1% | 7% | ? | 28µM* | 13% | -1%
O=C1C=C(c2ccccc2)OC(=O)C1C(=O)c1ccccc1 (stereo not drawn) | 2% | 24µM* | 2% | -8% | 42% | 4%

High-throughput results: PubChem, National Center for Advancing Translational Sciences (NCATS)
